# Assay results from PubChem BioAssay AID624122 (National Center for Advancing Translational Sciences (NCATS), 2012).
# The source made the active and inactive calls.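 How the source made its calls: active means a dissociation constant for apoferritin binding could be measured by titration calorimetry; inconclusive means binding seen but dissociation constant not obtainable; inactive means no binding seen.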
# Biological target: Ferritin light chain (Equus caballus) (UniProt P02791)
# Experiment: Isothermal Titration Calorimetry Based Assay for Measurement of Binding Affinity to Apoferritin
# Conditions: horse apoferritin
# Excerpt: Anesthetic development has remained a largely empirical process. There are growing concerns about the cognitive effects of known general anesthetics and acceleration of the onset of neurodegenerative disease. The compounds' toxicity and multiple specific binding targets in the mammalian brain [4] has made them less attractive as drug leads. This isothermal titration calorimetry (ITC) assay is used to provide Kd binding affinity measurements for apoferritin, which is used here as a surrogate system to identify compounds with potential anesthetic properties. References: [1] S.L. Bianchi, T. Tran, C. Liu, S. Lin, Y. Li, J.M. Keller, R.G. Eckenhoff, and M.F. Eckenhoff, Brain and behavior changes in 12-month-old Tg2576 and nontransgenic mice exposed to anesthetics. Neurobiol Aging 29 (2008) 1002-10. Z. Xie, Y. Dong, U. Maeda, R.D. Moir, W. Xia, D.J. Culley, G. Crosby, and R.E. Tanzi, The inhalation anesthetic isoflurane induces a vicious cycle of apoptosis and amyloid beta-protein accumulation. J Neurosci 27 (2007) 1247-54. […]
# In order to further triage primary hits identified from qHTS screen (AID 485281), ITC was utilized to evaluate direct binding signatures between filtered compounds and apoferritin and provide a complete thermodynamic characterization of selected compounds. […] Concentrations were then determined using absorption spectroscopy based on standards prepared in organic solvents. […]
# Ferritin light chain (Equus caballus), sequence (P02791 2-175 limits assumed): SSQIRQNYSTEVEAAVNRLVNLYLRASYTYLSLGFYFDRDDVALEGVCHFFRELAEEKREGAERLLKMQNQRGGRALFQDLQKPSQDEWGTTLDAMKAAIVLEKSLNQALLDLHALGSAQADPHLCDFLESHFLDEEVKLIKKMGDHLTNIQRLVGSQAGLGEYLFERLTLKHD
row,Structure (SMILES),Kd
1,Cc1ccc(-c2ccc(=O)n(CC(=O)NCCc3ccccc3)n2)cc1,8.2 µM (active)
2,COc1ccc(-c2ccc(=O)n(CC(=O)NCc3ccco3)n2)cc1,4.2 µM (active)
